Hits are enriched below; roughly 4.4% of the tested compounds scored in any of these assays.
TRHR ag: activates the human TRH receptor; actives 0.18% (n = 360,000); activation, % at 2 µM; AID 493084; P34981; TRHR cells, calcium flux fluo-8, FDSS agonist mode; also: 0% is about no effect
Target sequence (P34981 whole entry, looked up): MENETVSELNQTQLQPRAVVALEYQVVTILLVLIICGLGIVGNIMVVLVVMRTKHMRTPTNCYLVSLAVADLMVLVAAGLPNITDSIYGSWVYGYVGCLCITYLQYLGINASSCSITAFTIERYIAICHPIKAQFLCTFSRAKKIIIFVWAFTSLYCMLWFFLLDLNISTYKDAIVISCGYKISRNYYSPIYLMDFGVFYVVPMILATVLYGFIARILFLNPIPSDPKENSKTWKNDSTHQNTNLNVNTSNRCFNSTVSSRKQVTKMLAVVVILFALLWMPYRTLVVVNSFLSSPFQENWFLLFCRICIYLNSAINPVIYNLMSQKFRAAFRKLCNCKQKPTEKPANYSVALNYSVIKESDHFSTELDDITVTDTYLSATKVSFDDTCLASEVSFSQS
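Steps: seed TRHR cells overnight; add fluo-8 no-wash Ca dye, RT 30 min–1.5 h; record 10 s baseline; pin-transfer compounds; monitor fluorescence 1 cycle/s for the agonist window. Calcium increases flag candidate agonists.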
D1 PAM: potentiators of human D1 dopamine receptor | AID 504651 | HEK293 TREx D1 cells, calcium flux, dopamine EC20 potentiation | actives 0.036% (n = 360,000) | potentiation, % at 10 µM | P21728; in the data active = potentiation above about 30%; also: 0% is about no effect
USP1 inh: inhibitors of human USP1/UAF1 deubiquitinase; recombinant USP1/UAF1, Ub-Rhodamine cleavage fluorescence; AID 743255; O94782; Potency, µM (top dose mostly 57.1 µM), for inactives: at the top dose activity change, negative = inhibition, usual class: inhibitors; actives 0.23% (n = 390,000); active = well fitted inhibition curve with a large enough effect; inconclusive = small, poorly fitted or top-dose-only effect; inactive = no such curve, though single readings can be large or run the other way; also: potency is read from the fitted curve at half-maximal effect; % is scaled to controls: 0 for no effect and ±100 for the full control effect; nearly all actives have a fitted effect of over 60% in size
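In this screen, compounds sit with the deubiquitinase complex (1nM) for 15 min at room temperature before Ub-Rho is added at 150nM final. Fluorescence rise is then followed for 6 reads every 60 seconds.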
TRHR enhancer: TRH receptor (human) allosteric enhancement; P34981; TRHR cells, fluo-8 calcium fluorescence, EC20 TRH enhancement; enhancement, % at 2 µM; actives 0.66% (n = 360,000); in the data active = enhancement above about 30%; also: 0% is about no effect
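TRHR-expressing cells loaded with fluo-8 calcium dye were read kinetically (ex 480/em 530) during compound addition, then stimulated with an EC20 of TRH (10 nM final). Enhancement of the Gq-mediated intracellular calcium response was scored.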
D1 agonist: agonists of human D1 dopamine receptor; P21728; HEK293 T-REx D1 cells, calcium flux, agonist mode; activation, % at 2 µM; actives 1% (n = 360,000); also: 0% is about no effect
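Agonism was scored from calcium flux recorded over 180 s (1 read/s) after pintool compound addition, following a 10-cycle baseline. Cells were inducible force-coupled HEK293 TREx D1, plated overnight at 30 C and loaded with no-wash calcium dye.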
D1 antag: human D1 dopamine receptor antagonism; P21728; HEK293 TREx D1 cells, calcium flux, dopamine EC80; stronger effect = lower value; activity change, negative = inhibition, % at 10 µM; actives 3.2% (n = 360,000); in the data active = activity change below about -30%; also: % is scaled to controls: 0 for no effect and ±100 for the full control effect
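After overnight tetracycline induction at 30 C, force-coupled D1 HEK293 cells took up a no-wash calcium dye at room temperature. Compounds were added and monitored 180 s, and the response to EC80 dopamine was then recorded.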
* hit, by the source's call; ? = inconclusive; . = not tested or not shown; ! = not active in a repeat. Rule as the data show it, unless noted: active = activation above about 30%; inactive = the rest.

SMILES	TRHR ag	D1 PAM	USP1 inh	TRHR enhancer	D1 agonist	D1 antag
Cc1ccc(CNC(=O)C(=O)Nc2c3c(nn2-c2ccc(F)cc2)CSC3)cc1	1	-2	-19%	-1	3	.
CN(C)/C=C(\C#N)C(=O)c1cccc(Oc2ccc(Br)cc2)c1	0	-5	-17%	-15	5	-2
CCC(CC)C(=O)Nc1ccc(-c2cn3cccnc3n2)cc1	1	-4	6%	-5	0	-31*!
CCC(C)NC(=O)c1cc(Sc2cccc(Cl)c2)nc2ccccc12 (configuration not stated)	0	-2	?	13	19	-61*
Cc1ccc(SCC(=O)Nc2ccc(O)c(-c3nc4cc(C)ccc4o3)c2)cc1	0	-1	-6%	0	-1	-83*
CN(C)c1ccc(C=c2c3ccccc3n3c2cc(-c2ccccc2)[n+]3C)cc1	.	.	18µM*	.	.	.
COc1ccc(-c2noc(CC(=O)N(C)c3cc(Cl)c(OC)cc3OC)n2)cc1	0	-5	-7%	1	1	-2
COc1ccc(C(CNC(=O)c2ccc(-n3cnnn3)cc2)N2CCOCC2)cc1 (configuration not stated)	0	-8	-5%	7	1	-47*
CC(=O)Oc1ccc(-c2cc3ccc(OC(C)=O)cc3oc2=O)cc1	.	.	-1%	.	.	.
O=S(=O)(c1ccc(Cl)cc1)c1nnn2c1nc(NCc1ccccc1)c1sccc12	1	-5	-8%	-5	2	1
O=C(CN1C(=O)COc2ccc(S(=O)(=O)N3CCCCC3)cc21)NCCc1ccc(Cl)cc1	0	-2	-18%	-15	2	1
O=c1cc(CN2CCN(C/C=C/c3ccccc3)CC2)c2cc(O)ccc2o1	1	3	-7%	3	11	-33*
Cc1ccc(Nc2nc(NCCO)c3ccccc3n2)cc1C	1	-11	-32%	-5	13	-38*
COc1cccc(/C=N/Nc2snc(SC)c2C#N)c1O	5	-1	-17%	-11	37*	-41*
COc1ccc(-c2cc(C(F)(F)F)nc(SCC(=O)Nc3ccc(C(C)=O)cc3)n2)cc1	0	-5	-16%	12	1	-44*
CC(=O)c1sc(-c2ccc(F)cc2)cc1NS(=O)(=O)c1ccccc1	0	-4	-22%	4	3	-41*
Cc1cc(=O)[nH]c(SCC(=O)Nc2ccc3c(c2)OCCO3)n1	0	3	-20%	32*	1	6
CN(Cc1ccccc1)C(=O)c1ccc(NC(=O)Cc2cccc(NC(=O)C3CCN(C(=O)C4CC4)CC3)c2)cc1	0	2	14%	1	252*	-22
Brc1ccccc1/C=N/Nc1ccc2ccccc2n1	1	-6	-19%	-3	3	-5
CC[N+]1=C(C)C(C)(C)c2cc(C)ccc21	14	-7	?	-2	17	-34*
CCCN(CC(=O)Nc1ccccc1C)C(=O)c1ccc(COc2ccccc2)cc1	0	-1	-16%	3	11	-42*
Cc1onc(-c2c(F)cccc2Cl)c1C(=O)c1ccccc1O	0	-11	-7%	-4	9	-41*
COc1ccccc1CNc1ccc(-c2nc(-c3ccncc3)no2)cc1[N+](=O)[O-]	-1	-1	-2%	-2	7	15
CN(C(=O)CSc1nc2ncccc2o1)c1ccc(F)cc1	0	-1	-12%	-5	1	7
Cn1c(=O)n(C)c2cc(NS(=O)(=O)c3ccccc3)c(NCc3ccccc3)cc21	0	-5	-12%	30*	2	-4
SMILES	TRHR ag	D1 PAM	USP1 inh	TRHR enhancer	D1 agonist	D1 antag
COc1ccc(N(CC(=O)Nc2cccc(Cl)c2C)S(=O)(=O)c2c(C)nn(C)c2C)cc1	0	-1	-14%	-4	3	10
N#Cc1ccc(/C=C\c2nccc3c2[nH]c2ccccc23)cc1	1	-4	22µM*	-2	2	-23
CCOc1ccc(CCNC(=O)CN2C(=O)CCSc3ccccc32)cc1	0	4	-23%	2	0	0
O=C1CCc2cc(NS(=O)(=O)c3ccc(F)cc3)cc3c2N1CCC3	0	-4	-18%	3	3	-38*
O=C(NCC(c1cccnc1)N1CCc2ccccc21)c1cccc(F)c1 (configuration not stated)	0	-3	-15%	5	1	-13
Cc1ccc2nc(-c3ccc(Cl)cc3)cc(C(=O)OCC(=O)c3ccccc3)c2c1	0	1	-22%	-2	-2	0
CCOC(=O)c1ccc(NS(=O)(=O)c2ccc3c(c2)OCCO3)cc1	3	-6	-13%	15	25	-36*
Clc1cccc(/C=N/Nc2ncnc3ccccc23)c1	0	1	-13%	31*	-1	4
N#Cc1cccc(NC(=O)C2CCN(S(=O)(=O)c3ccc4[nH]c(=O)ccc4c3)CC2)c1	0	-3	-26%	4	1	2
O=C(COc1ccc(Br)cc1)NCCCNC(=O)c1cccnc1	0	-3	-12%	2	0	-2
Cc1ccc(C(=O)N/C(=C\c2ccc(Cl)cc2)C(=O)NC2CCCCC2)cc1	0	-1	10%	-7	2	2
Fc1ccccc1CNc1ncnc2sccc12	1	-5	-19%	-1	9	-28
O=C(COc1ccccc1)Nc1ccc(OCc2cc(=O)n3ccsc3n2)cc1	0	2	-24%	4	-1	5
N/C(=N\OC(=O)c1cc(Br)ccc1Cl)c1cccnc1	1	-3	-18%	-4	1	-2
COc1ccc(OC)c(CCNC(=O)c2c(C)oc3ncn(C)c(=O)c23)c1	2	-7	-9%	-5	1	-31*
O=C(Nc1nnc(SCc2ccccn2)s1)C1CC(=O)N(c2ccccc2)C1 (configuration not stated)	0	-10	-12%	7	2	-78*
Fc1ccc(CNC(=S)NC2CCCCCC2)cc1	0	-6	2%	-11	15	-36*
CCC(C)Oc1ccc(C(=O)Nc2ccc(CN3CCOCC3)cc2)cc1 (configuration not stated)	1	-7	-7%	-6	16	-12
COc1cc(NC(=O)CC(c2cccs2)N2Cc3ccccc3C2=O)cc(OC)c1OC (configuration not stated)	-1	1	-26%	0	-1	-5
Cn1c(SCC(=O)c2cc(Cl)c(Cl)s2)nnc1-c1ccco1	0	-1	-7%	10	-1	-68*
COc1ccccc1CNS(=O)(=O)c1cc(C(=O)Nc2cccc(C(F)(F)F)c2)ccc1F	0	-4	2%	-19	0	-23
O=C(CCNS(=O)(=O)c1ccc(Cl)cc1)N1CCCCCC1	0	-3	-19%	-3	3	27

From PubChem
